Measurements as given in PubChem BioAssay.
Calls of active or inactive are those of the source.

Experiments:
[1] = binders of probe aFSTL3 on microarray, primary screen, stem cell growth factor project, biochemical, small-molecule microarray, fluorescence 635/667 (AID 1064); conditions: higher = more signal;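 note: measures binding of the biotinylated anti-FSTL3 antibody to printed compounds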
[2] = binders from COS7 lysate, DM2A8 probe, primary screen, torsin A project, cell lysate, small-molecule microarray, fluorescence 635/667 (AID 1065); conditions: higher = more signal, COS7 lysate expressing mutant human TOR1A
[3] = binders of probe aFGF2 on microarray, primary screen, stem cell growth factor project, biochemical, small-molecule microarray, fluorescence 635/667 (AID 1067); conditions: higher = more signal;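 note: measures binding of biotinylated aFGF2 protein to printed compounds on slides; z-score merges feature fluorescence and signal-to-noise across triplicate slides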
[4] = binders of probe aFGF10 on microarray, primary screen, stem cell growth factor project, biochemical, small-molecule microarray, fluorescence 635/667 (AID 1071); conditions: higher = more signal;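 note: score merges 667 nm spot intensity and signal to noise from triplicate slides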
[5] = molecular target: Neurogenic locus notch homolog protein 2 (Homo sapiens) (UniProt Q04721); assay: Notch2 binders on small-molecule microarrays, primary screen, biochemical, small-molecule microarray, 635 nm fluorescence, stem cell growth factors (AID 1073); conditions: Notch2 binding, higher = more signal
[6] = molecular target: Pro-neuregulin-1, membrane-bound isoform (Homo sapiens) (UniProt Q02297); assay: NRG1 binders on small-molecule microarrays, primary screen, psychiatric disease protein project, biochemical, small-molecule microarray, fluorescence 635/667 (AID 1075); conditions: NRG1 binding, 635 nm fluorescence, higher = more signal;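 note: score combines 667 nm spot fluorescence with signal to noise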
Chain of Pro-neuregulin-1, membrane-bound isoform (Homo sapiens) (Q02297 whole entry, looked up, the tested form may be a part, canonical isoform): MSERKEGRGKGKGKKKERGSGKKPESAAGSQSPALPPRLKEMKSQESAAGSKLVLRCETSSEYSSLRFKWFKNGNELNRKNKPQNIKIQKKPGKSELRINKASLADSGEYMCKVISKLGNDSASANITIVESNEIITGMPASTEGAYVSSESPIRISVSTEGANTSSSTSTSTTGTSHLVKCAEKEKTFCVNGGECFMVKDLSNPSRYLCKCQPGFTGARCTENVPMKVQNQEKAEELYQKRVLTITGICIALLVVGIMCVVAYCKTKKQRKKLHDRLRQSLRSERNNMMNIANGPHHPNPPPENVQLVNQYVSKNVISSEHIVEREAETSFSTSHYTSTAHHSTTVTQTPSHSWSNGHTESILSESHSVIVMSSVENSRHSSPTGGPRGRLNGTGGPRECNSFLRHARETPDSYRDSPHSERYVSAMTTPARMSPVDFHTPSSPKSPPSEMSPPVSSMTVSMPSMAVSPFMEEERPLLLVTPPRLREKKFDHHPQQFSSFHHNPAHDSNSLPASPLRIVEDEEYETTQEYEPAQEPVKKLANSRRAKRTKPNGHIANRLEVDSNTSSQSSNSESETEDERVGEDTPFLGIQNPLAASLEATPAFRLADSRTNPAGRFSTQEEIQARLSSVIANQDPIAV

[7] = system: Neuregulin-1 EGF-like domain; assay: binders of neuregulin-1 EGF-like domain, primary screen, biochemical, small-molecule microarray, 635 nm fluorescence (AID 1081); conditions: small-molecule microarray binding, higher = more signal;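 note: binding of the protein to compounds printed on small-molecule microarray slides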
[8] = FRG1 promoter luciferase signal modulators, primary screen, FRG1 inhibition for FSHD, cell-based, C2C12 myotubes, firefly/Renilla luciferase, luminescence (AID 1084); conditions: higher = more signal, called active from +8 up or from −8 down
[9] = binders of probe aFST on microarray, primary screen, stem cell growth factor project, biochemical, small-molecule microarray, fluorescence 635/667 (AID 1086); conditions: higher = more signal;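 note: score merges 667 nm fluorescence with signal-to-noise of each printed compound spot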
[10] = binders of probe aHhip on microarray, primary screen, stem cell growth factor project, biochemical, small-molecule microarray, fluorescence 635/667 (AID 1087); conditions: higher = more signal;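 note: score merges spot fluorescence at 667nm with spot signal to noise ratio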
[11] = system: PRMT1 (protein arginine N-methyltransferase 1); assay: PRMT1 binders on small-molecule microarrays, primary screen, biochemical, small-molecule microarray, 635 nm fluorescence (AID 1088); conditions: small-molecule microarray binding, higher = more signal;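 note: binding of Prmt1 protein to compounds spotted on small-molecule microarray slides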
[12] = yeast growth modulation, basal conditions, primary screen, YJM789 clinical isolate, OD600, 24 h (AID 1089);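 note: growth of clinical yeast isolate S. cerevisiae YJM 789 seeded 1000 cells per well; test concentration not given here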; conditions: S. cerevisiae YJM789 growth, higher = more signal, called active from +8 up or from −8 down
[13] = fission yeast growth modulation, primary screen, strain 972, OD600, 24 h, no modulator (AID 1090);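 note: basal condition with compound alone and no growth modifier present; test concentration not given here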; conditions: S. pombe 972 growth, higher = more signal, called active from +8 up or from −8 down
[14] = S. cerevisiae growth modulation with rapamycin, primary screen, strain BY4716, OD600, 96 h (AID 1091); conditions: higher = more signal, called active from +8 up or from −8 down; note: test concentration not given here
[15] = molecular target: Torsin-1A-interacting protein 2 (Homo sapiens) (UniProt Q8NFQ8); assay: LULL1 binders on small-molecule microarray, primary screen, cell lysate, human LULL1 lysate, 635/667 nm fluorescence (AID 1092); conditions: hLULL1 lysate binding, 635 nm fluorescence, higher = more signal;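 note: probe is lysate of COS7 cells overexpressing human LULL1; score merges per-feature 667 nm fluorescence with signal-to-noise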
Chain of Torsin-1A-interacting protein 2 (Homo sapiens) (Q8NFQ8 whole entry, looked up): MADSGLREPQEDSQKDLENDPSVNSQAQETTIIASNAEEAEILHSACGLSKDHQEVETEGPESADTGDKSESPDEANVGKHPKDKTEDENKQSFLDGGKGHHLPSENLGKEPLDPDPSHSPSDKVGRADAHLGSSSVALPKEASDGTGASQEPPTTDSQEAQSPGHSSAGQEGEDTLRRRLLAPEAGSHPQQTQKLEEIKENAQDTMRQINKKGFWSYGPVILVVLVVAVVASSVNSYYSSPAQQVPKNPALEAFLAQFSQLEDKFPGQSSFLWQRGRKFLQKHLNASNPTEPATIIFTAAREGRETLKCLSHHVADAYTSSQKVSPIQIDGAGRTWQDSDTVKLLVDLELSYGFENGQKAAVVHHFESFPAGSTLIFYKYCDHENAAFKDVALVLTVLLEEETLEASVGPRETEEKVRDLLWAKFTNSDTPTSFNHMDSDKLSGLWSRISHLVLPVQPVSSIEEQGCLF

[16] = E. coli growth modulation, two-sided OD650, primary screen, E. coli filamentation project, strain DRC41, 24 h (AID 1093); conditions: OD650, 24 h, higher = more signal, called active from +8 up or from −8 down;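 note: MC1000 strain lacking acrAB efflux and sulA so SOS filamentation is blocked; test concentration not given here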
[17] = small-molecule microarray binders of probe aLefty2, primary screen, biochemical, biotinylated probe, 635/667 nm fluorescence (AID 1094); conditions: higher = more signal;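 note: score merges spot fluorescence near 667 nm with spot signal-to-noise ratio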
[18] = system: Noggin (protein binding on small-molecule microarray); assay: Noggin binders on small-molecule microarray, primary screen, biochemical, 635/667 nm fluorescence (AID 1095); conditions: 635 nm fluorescence, higher = more signal;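 note: score merges 667 nm feature fluorescence with signal to noise over triplicate slides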
[19] = molecular target: Neurogenic locus notch homolog protein 3 (Homo sapiens) (UniProt Q9UM47); assay: NOTCH3 binders on small-molecule microarray, primary screen, biochemical, 635/667 nm fluorescence (AID 1096); conditions: NOTCH3 binding, 635 nm fluorescence, higher = more signal
Chain of Neurogenic locus notch homolog protein 3 (Homo sapiens) (Q9UM47 whole entry, looked up): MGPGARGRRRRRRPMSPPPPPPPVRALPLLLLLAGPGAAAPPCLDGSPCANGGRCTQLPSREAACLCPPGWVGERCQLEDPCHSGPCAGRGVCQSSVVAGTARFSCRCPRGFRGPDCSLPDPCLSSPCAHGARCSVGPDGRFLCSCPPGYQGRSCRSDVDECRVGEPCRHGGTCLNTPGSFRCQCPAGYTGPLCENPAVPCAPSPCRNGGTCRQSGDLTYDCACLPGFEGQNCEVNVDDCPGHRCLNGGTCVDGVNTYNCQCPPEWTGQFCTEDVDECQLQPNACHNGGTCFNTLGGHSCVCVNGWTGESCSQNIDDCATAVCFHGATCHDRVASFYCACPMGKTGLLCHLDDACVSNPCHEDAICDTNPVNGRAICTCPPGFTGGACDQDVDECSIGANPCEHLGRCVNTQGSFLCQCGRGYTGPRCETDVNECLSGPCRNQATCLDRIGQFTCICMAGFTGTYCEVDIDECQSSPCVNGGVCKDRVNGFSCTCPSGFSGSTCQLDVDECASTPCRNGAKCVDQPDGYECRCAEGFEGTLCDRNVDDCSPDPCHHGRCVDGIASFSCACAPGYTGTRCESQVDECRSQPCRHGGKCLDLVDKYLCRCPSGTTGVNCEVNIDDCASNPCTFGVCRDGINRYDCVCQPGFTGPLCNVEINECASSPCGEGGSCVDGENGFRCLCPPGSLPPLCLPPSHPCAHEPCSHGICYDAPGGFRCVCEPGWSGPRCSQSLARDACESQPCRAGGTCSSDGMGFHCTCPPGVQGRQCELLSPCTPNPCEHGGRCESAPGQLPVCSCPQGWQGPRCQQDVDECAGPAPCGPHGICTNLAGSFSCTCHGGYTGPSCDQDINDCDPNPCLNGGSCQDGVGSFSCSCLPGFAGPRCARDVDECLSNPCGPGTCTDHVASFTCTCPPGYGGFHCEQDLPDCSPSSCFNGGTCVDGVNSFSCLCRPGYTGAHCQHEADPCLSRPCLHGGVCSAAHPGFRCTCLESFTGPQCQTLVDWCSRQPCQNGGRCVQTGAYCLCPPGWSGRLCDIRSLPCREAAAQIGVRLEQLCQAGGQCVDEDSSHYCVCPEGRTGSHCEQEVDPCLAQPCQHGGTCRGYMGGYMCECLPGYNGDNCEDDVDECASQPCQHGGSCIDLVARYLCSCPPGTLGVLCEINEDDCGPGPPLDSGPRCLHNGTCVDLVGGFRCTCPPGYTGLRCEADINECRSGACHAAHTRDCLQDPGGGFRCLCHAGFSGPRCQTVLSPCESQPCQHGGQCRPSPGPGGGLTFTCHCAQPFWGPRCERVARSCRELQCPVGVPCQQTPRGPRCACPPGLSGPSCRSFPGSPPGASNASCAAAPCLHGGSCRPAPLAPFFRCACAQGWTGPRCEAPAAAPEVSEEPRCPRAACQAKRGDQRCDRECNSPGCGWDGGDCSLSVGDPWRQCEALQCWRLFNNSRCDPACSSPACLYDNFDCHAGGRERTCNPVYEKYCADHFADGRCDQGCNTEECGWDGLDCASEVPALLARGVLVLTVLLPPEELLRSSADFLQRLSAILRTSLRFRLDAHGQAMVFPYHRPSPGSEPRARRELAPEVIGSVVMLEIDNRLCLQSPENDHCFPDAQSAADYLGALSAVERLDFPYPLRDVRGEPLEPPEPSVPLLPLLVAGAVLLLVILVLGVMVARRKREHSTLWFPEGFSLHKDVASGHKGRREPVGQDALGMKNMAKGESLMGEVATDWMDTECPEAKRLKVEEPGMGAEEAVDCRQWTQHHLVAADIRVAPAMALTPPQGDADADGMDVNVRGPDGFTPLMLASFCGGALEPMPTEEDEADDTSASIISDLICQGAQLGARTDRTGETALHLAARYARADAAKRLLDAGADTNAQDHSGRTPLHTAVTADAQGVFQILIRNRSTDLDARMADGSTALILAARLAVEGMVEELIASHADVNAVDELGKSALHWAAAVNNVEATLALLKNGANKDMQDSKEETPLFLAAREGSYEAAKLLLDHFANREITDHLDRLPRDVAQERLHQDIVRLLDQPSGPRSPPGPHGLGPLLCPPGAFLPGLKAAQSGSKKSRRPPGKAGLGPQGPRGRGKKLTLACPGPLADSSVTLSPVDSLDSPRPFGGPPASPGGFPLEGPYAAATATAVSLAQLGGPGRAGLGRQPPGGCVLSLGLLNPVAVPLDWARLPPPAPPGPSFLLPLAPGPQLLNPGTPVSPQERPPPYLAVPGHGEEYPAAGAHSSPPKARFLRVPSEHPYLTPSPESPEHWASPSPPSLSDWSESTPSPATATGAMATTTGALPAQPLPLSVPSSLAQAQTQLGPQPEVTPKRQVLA

[20] = small-molecule microarray binders of probe aEGFR, primary screen, biochemical, biotinylated probe, 635/667 nm fluorescence (AID 1097); conditions: higher = more signal;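 note: probe is a biotinylated anti-EGFR antibody binding compounds printed on slides; score combines fluorescence near 667 nm and signal to noise of each spot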

SMILES	composite z-score [1]	composite z-score [2]	composite z-score [3]	composite z-score [4]	composite z-score [5]	composite z-score [6]	composite z-score [7]	z-score [8]	composite z-score [9]	composite z-score [10]	composite z-score [11]	z-score [12]	z-score [13]	z-score [14]	composite z-score [15]	z-score [16]	composite z-score [17]	composite z-score [18]	composite z-score [19]	composite z-score [20]
CCCC[C@@H](O)C1=C(COc2ccccc2)Cn2c(=O)n(-c3ccccc3)c(=O)n2[C@H]1CO	-0.353	-0.0302	-0.118	0.0467	-0.239	-0.21	-0.851	-1.83 (inactive)	-0.512	0.0274	0.0063	-2.31 (inactive)	-1.82 (inactive)	-1.17 (inactive)	0.94	1.87 (inactive)	-0.285	-0.376	-0.88	-0.229
CCCCCCC#C[Si](O[C@H](c1ccccc1)c1cn(Cc2cccc(Cl)c2)nn1)(C(C)C)C(C)C	-0.194	0.485	-0.161	0.238	0.631	0.485	0.382	-0.891 (inactive)	-0.0431	-0.0994	1	-0.381 (inactive)	0.403 (inactive)	-0.162 (inactive)	0.416	1.12 (inactive)	-0.0719	0.255	0.487	-0.0828
C/C=C/[C@@H](CCn1cc([C@H](O)c2ccccc2)nn1)[Si](C)(C)c1ccc(OC)cc1	0.683	1.28	-0.0462	-0.135	-1.5	1.29	0.96	-1.41 (inactive)	-1.12	-0.236	1.03	-2.41 (inactive)	-0.143 (inactive)	-0.0906 (inactive)	1.33	1.43 (inactive)	-0.171	-0.385	-0.498	-0.298
COc1ccccc1CN1C(=O)c2ccccc2[C@@H](C(=O)NCC(C)C)[C@@H]1c1ccc(CO)cc1	0.482	-0.117	0.0342	-0.0779	1.07	0.869	0.7	-1.97 (inactive)	0.0346	-0.0994	-0.106	0.444 (inactive)	-0.288 (inactive)	0.125 (inactive)	2.18	0.0616 (inactive)	-0.0042	-0.081	-0.222	-0.0398
COC(=O)[C@@]1(Cc2ccc(OC)cc2)[C@H]2c3cc(C(=O)N4CCCC4)n(CCc4ccc(O)c(OC)c4)c3C[C@H]2CN1C(=O)c1ccccc1	0.411	-0.336	0.0331	0.252	1.56	1.2	0.803	-0.454 (inactive)	0.603	0.167	-1.53	0.525 (inactive)	0.452 (inactive)	0.0019 (inactive)	2.6	-1.13 (inactive)	0.128	-0.879	-0.56	0.0055
COCCOC(=O)N1C(=O)[C@@]2(c3cc(C#CCCO)ccc31)[C@H](C(=O)N1CCc3cc(OC)c(OC)cc3C1)[C@H]1C(=O)O[C@H](c3ccccc3)[C@H](c3ccccc3)N1[C@@H]2c1ccc(OCCO)cc1	-0.392	0.282	-0.0867	0.501	0.467	0.007	1.16	-0.561 (inactive)	0.242	-0.216	1.55	-1.17 (inactive)	-0.581 (inactive)	2.59 (inactive)	2.59	1.26 (inactive)	-0.104	1.12	1.07	-0.0859
CCCC[C@H]1OB(O)C[C@H]2C1=C(COc1ccccc1)Cn1c(=O)n(-c3ccccc3)c(=O)n12	-0.211	0.556	-0.145	0.279	0.403	1.01	0.77	-0.971 (inactive)	0.415	-0.164	0.905	0.54 (inactive)	-4.94 (inactive)	0.59 (inactive)	2.24	-0.298 (inactive)	-0.116	0.836	0.733	-0.0947
OCCCC1=CC(c2cccs2)N(Cc2cccc(OC(F)(F)F)c2)CC1 (stereo not given)	-0.24	-0.487	-0.11	-0.331	-0.763	-0.222	0.44	0.67 (inactive)	-0.941	0.0401	0.532	-2.28 (inactive)	-14.6 (active)	1.15 (inactive)	0.365	-0.15 (inactive)	-0.0998	0.0008	-0.602	-0.115
CCOC(=O)C[C@H]1[C@H](OC(=O)Cc2ccc3c(c2)OCO3)[C@@H](NC(=O)c2ccccc2)c2cc(OCCCO)ccc2N1C(=O)c1ccccc1	-0.23	0.122	-0.0687	0.346	0.228	-0.109	0.895	-1.73 (inactive)	0.0452	-0.0237	0.267	-0.0172 (inactive)	-0.462 (inactive)	0.205 (inactive)	1.27	1.48 (inactive)	-0.166	0.53	0.713	-0.125
CC(C)CCC[C@@H](C)[C@H]1CC[C@@]2(C)C3=C(CC[C@]12C)[C@@]1(C)CC[C@H](OC(=O)c2ccc(N)cc2)C(C)(C)C1CC3 (stereo not given in full)	-0.219	0.481	-0.145	0.448	0.558	-0.0202	0.649	-1.35 (inactive)	0.0576	-0.406	0.68	-1.77 (inactive)	-1 (inactive)	-0.246 (inactive)	-0.0362	2.78 (inactive)	-0.19	0.434	0.614	-0.0238
